In all, about 310,000 compounds went through this assay and about 14,000 (4.5%) showed an effect of 50% or more. Effects have a minus sign here. Only a selection was taken, and strong results are over-represented in it overall.
biological target: human ether-à-go-go-related gene (hERG) potassium channel (human, UniProt Q12809); experiment: primary screen, population patch clamp on CHO cells stably expressing hERG; higher = less effect of the substance
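Also: peak tail current of the secondary pulse compared with the same well before compound.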

human ether-à-go-go-related gene (hERG) potassium channel, sequence (Q12809 whole entry, looked up): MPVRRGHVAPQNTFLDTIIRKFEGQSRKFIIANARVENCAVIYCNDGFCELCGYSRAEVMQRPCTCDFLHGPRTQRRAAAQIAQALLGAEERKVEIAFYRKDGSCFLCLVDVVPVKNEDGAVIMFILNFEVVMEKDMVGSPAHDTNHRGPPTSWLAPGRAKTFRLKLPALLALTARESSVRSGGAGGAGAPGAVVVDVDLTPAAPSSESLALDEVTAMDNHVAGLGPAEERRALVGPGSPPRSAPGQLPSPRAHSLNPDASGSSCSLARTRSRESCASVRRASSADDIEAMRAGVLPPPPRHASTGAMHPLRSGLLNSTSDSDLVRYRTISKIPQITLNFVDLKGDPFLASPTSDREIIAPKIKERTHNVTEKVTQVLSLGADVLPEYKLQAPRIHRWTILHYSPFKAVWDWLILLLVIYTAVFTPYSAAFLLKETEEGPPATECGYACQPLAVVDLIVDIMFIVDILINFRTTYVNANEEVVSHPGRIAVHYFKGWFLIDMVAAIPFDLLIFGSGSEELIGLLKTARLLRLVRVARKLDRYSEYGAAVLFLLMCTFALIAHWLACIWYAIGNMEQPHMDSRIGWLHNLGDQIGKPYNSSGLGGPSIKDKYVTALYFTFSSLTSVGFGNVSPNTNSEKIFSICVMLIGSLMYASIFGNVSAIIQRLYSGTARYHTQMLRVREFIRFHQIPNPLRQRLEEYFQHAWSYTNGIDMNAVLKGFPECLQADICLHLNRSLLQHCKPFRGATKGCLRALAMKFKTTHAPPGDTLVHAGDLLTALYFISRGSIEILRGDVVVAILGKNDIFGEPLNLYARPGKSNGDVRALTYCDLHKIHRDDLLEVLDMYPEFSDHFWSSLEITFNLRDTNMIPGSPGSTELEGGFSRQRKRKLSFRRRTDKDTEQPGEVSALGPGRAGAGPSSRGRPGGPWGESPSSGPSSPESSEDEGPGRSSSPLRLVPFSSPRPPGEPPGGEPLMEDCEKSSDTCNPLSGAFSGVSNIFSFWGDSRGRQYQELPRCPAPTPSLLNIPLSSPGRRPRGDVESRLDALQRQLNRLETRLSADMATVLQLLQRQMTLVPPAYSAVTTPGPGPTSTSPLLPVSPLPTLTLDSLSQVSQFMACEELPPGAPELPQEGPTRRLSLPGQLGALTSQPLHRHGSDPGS

Row | SMILES | hERG current change (%, negative = inhibition) at 10uM [%]
1 | COc1cc2c(cc1OC)C(c1cccs1)N(C(=O)C(C)C)CC2 (stereo not shown) | -19.2
2 | CCN(CC)c1ccc(CNc2ccc(Br)cn2)cc1 | 13.1
3 | O=C(NC1CCCN(c2ccc(C(F)(F)F)cn2)C1)c1ccncc1 (stereo not shown) | -69.2
4 | O=C(CCl)Nc1cc(S(=O)(=O)N2CCCCCC2)ccc1Cl | -22.9
5 | C[C@H](NC(=O)c1ccccc1Cl)C(=O)OCc1cn2cc(Cl)ccc2n1 | -7.08
6 | CCCCc1nnc(NC(=O)CSCc2cc(=O)n3cc(C)sc3n2)s1 | 5.31
7 | CCCC(=O)Nc1ccc(N2CCN(CC)CC2)c(Cl)c1.Cl | -47.8
8 | CCCCCOC(=O)c1ccc(N2C(=O)C3C4C=CC(C4)C3C2=O)cc1 (stereo not shown) | -6.84
9 | COc1ccccc1NS(=O)(=O)c1cccc(NC(=O)c2nc3nc(C)cc(C)n3n2)c1 | -55.2
10 | Cc1ccc(S(=O)(=O)N(C)C)cc1NC(=S)NCCc1ccccn1 | 24.2
11 | O=C(CCC1CCCCC1)N1CCN(Cc2ccc3c(c2)OCO3)CC1 | -67.2
12 | Cc1ccnc2nc(C(=O)OCC(=O)Nc3ccc4c(c3)OC(F)(F)O4)nn12 | -49.1
13 | CCN1CCN(S(=O)(=O)c2ccc(Oc3ccccc3OC)cc2)CC1 | -15
14 | OCCCn1c(CCNc2nc(-c3ccc(F)cc3)cs2)nc2cc(C(F)(F)F)ccc21 | -32.3
15 | CC(C)CCNC(=O)c1ccc2c(c1)ncn2C1CCCCC1 | -42.8
16 | Cc1ccc(NC(=O)CN(C)C2CCCCC2)cc1Br.Cl | -28.8
17 | NC(CSCc1ccccc1Cl)C(=O)O (stereo not shown) | 0.173
18 | C/C(N)=C(/C#N)C(=O)COC(=O)C1CCC(C(C)(C)C)CC1 (stereo not shown) | -7.3
19 | Cn1c(O)c(C=NCCN2CCN(C(=O)c3ccccc3)CC2)c(=O)n(C)c1=O | -16.6
20 | COc1cccc(-n2c(CN3CCN(c4ccccc4)CC3)nc3ccc([N+](=O)[O-])cc3c2=O)c1 | -8.34
21 | C=CCCC(=O)Nc1nc(C)c(-c2csc(Nc3ccc(Cl)cc3)n2)s1 | 14.9
22 | Cc1ccc(N2C(=O)C(CC(=O)Nc3cccc(F)c3)N(C3CC3)C2=O)cc1 (stereo not shown) | -7.13
23 | Cc1cccc(-c2cc3nc(C)cc(NCCCn4ccnc4)n3n2)c1 | -59.3
24 | COc1ccccc1NS(=O)(=O)/C=C/c1ccccc1 | -16.8
25 | O=Cc1ccc(-n2nncc2-c2ccc([N+](=O)[O-])cc2)cc1 | -67.3
26 | O=S1(=O)CC2SC(=S)N(c3ccccc3)C2C1 (stereo not shown) | 7.98

Row | SMILES | hERG current change (%, negative = inhibition) at 10uM [%]
27 | CCN(CC)C(=O)C1CCCN(C/C=C/c2ccccc2)C1 (stereo not shown) | -40.8
28 | O=C(Nc1ccc(S(=O)(=O)Nc2nccs2)cc1)c1cc(-c2ccncc2)nc2ccccc12 | 10.1
29 | O=C(COC(=O)C1CCN(C(=O)c2ccc(Cl)cc2)CC1)c1ccco1 | -26.2
30 | COc1ccc(-c2cc(=NCC(=O)O)c3ccccc3o2)cc1.[O-][Cl+3]([O-])([O-])O | -31.5
31 | N#Cc1nc(-c2cccs2)oc1NCCc1ccccc1 | 3.08
32 | Cc1sc2c(c1C)C(c1cccs1)=NCC(=O)N2CC(=O)NCc1cccs1 | -56.2
33 | O=C1c2ccccc2C(=O)N1CCCCSc1nnc2ccccn12 | -22.7
34 | Cc1ccc(CN2CCN(Cc3nc4c(s3)CCCC4)CC2CCO)cc1 (stereo not shown) | -55.3
35 | Cc1cccc(NC(=O)CN2C(=O)N/C(=C\c3ccc(-c4cccc(C(=O)O)c4)o3)C2=O)c1 | 19.3
36 | COCCCN(C(=O)c1ccccc1F)c1nc(-c2ccc(OC)cc2)cs1 | 8.7
37 | CCCCn1c(N)c(N(CC(C)C)C(=O)CN2C(=O)c3ccccc3C2=O)c(=O)[nH]c1=O | -7.79
38 | COc1ccc(Cl)cc1NC(=O)CSc1nnc(CN2CCOCC2)n1-c1ccc(Cl)cc1 | -46.6
39 | Cn1c(CCN2CCOCC2)nc2cc(NC(=O)COc3ccc(Cl)cc3)ccc21 | -55.4
40 | COc1ccc(CSc2nc(C)[nH]c2[N+](=O)[O-])cc1[N+](=O)[O-] | 4.63
41 | COc1ccc(NC(=O)CSc2nnc(Cc3cccn3C)n2-c2ccc(OC)cc2)cc1 | -21.2
42 | COc1ccc2nc3oc(C(=O)NC4CCN(Cc5ccccc5)CC4)cc3cc2c1 | -67.1
43 | CCc1ccc(OC(=O)c2cccnc2)cc1 | 21.6
44 | COc1ccc(/C=C(\NC(=O)c2ccccc2)C(=O)N2CCN(C)CC2)cc1 | -76.3
45 | Cc1cccc(N2C(=O)C(CC(=O)Nc3cccc(F)c3)N(CCc3ccncc3)C2=O)c1 (stereo not shown) | -43.6
46 | Cc1cc(C)c2cc(C(=O)Nc3ccc4c(c3)OCO4)[nH]c2c1 | 16.2
47 | O=C(Nc1ccc(Cl)cc1)N1CCC(CO)(Cc2ccccc2)CC1 | -46.6
48 | CNC(=S)NNC(=O)c1cccn(Cc2ccccc2)c1=O | 19
49 | COCCN(C(=O)c1cc2c(s1)CCCCC2)c1c(N)n(CC(C)C)c(=O)[nH]c1=O | 3.04
50 | N#CCCn1cc(C(=O)Nc2ccc(C(=O)O)cc2)c(-c2ccc([N+](=O)[O-])cc2)n1 | 23.2
51 | CC(C)(CNC(=O)c1cc(Cl)c(O)c(Cl)c1)N1CCCCC1 | 4.69
52 | COc1ccc(OCC(=O)Nc2ccccc2C(=O)NC2CC2)cc1 | -13.4

From paper PMC4336329 (PLoS ONE, 2015)
